“And” between values parts separate entries of the source, which are not always exact repeats. Equal entries are not always repeated. Hit rate of the full screen: of about 360,000 compounds, about 1,100 (0.31%) were called active. Rule as the data show it: active = activity change below about -30%; inactive = the rest. What follows is part of a selection rich in actives, with near analogues and random picks from the rest.
% is scaled to controls: 0 for no effect and ±100 for the full control effect.

The test system of this assay is cytosolic chaperonin (CCT/TRiC complex). In words: High-Throughput Screening for Modulators of Cytosolic Chaperonin Activity. Conditions: purified chaperonin ATPase assay, HTRF ADP detection, 30 min; hits give low values. A digest of the protocol:
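TRiC at 40 or 20 nM final (batch-dependent) in 30 mM Tris pH 7.4, 100 mM KCl, 5 mM MgCl2, 1 mM DTT, with compound at single 76 uM and 10 uM ATP, 30 min at 37 deg C. ADP detected by HTRF Transcreener, 665/615 ratio.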
On the technique in general: In TR-FRET formats the signal depends on donor and acceptor labels being close together.
Consider `CN1CCN(CC#CCC2(O)c3ccccc3-c3ccccc32)CC1`, for which the activity change was -0.316% (inactive).

Turning to `CSc1nnc2c(n1)OC(c1cn(C)c3ccccc13)N(C(C)=O)c1ccccc1-2` (centres undefined), the activity change is -0.161% (inactive).

Turning to `CC(=O)Cn1ncc(N2CCOCC2)c(Br)c1=O`, the activity change was -7.2% (inactive). The value for `COc1ccc(S(=O)(=O)N2CCOC2CNC(=O)C(=O)NCc2ccncc2)cc1OC` (centres undefined) was 0.662% (inactive). The value for `O=C(NCCCN1CCOCC1)c1cc(-c2ccccc2F)no1` was 1.6% (inactive). The value for `Brc1ccc(-c2csc(N/N=C/c3ccc4c(c3)OCO4)n2)cc1` was -49.7% (active); that for `O=C(Nc1ccccc1-c1nnn(CC(=O)N2CCN(c3ccccc3)CC2)n1)c1cccs1` was -3.64% (inactive).

In the case of `O=C(Nc1ccncc1)c1cc(-c2ccccn2)nc2ccc(Br)cc12`, the activity change was -70.4% (active).

As to `Cc1c(CN2CCC(CO)(CCOc3ccccc3)CC2)[nH]c2ccc(Cl)cc12`, the activity change is -56% (active). The value for `Cc1c(C(=O)Nc2cccc(S(=O)(=O)N3CCOCC3)c2)oc2ccccc12` was -1.92% (inactive); that for `CCCN(C(=O)COC(=O)CNS(=O)(=O)c1ccc(NC(C)=O)cc1)C1CCS(=O)(=O)C1` (centres undefined) was -0.677% (inactive). The value for `Cc1ccccc1CN1CCN(CC(=O)NCc2ccccn2)C1=O` was 0.386% (inactive). With `Cc1onc(-c2c(F)cccc2Cl)c1C(=O)Nc1cccc(S(=O)(=O)N2CCCCC2)c1`, the activity change is -0.204% (inactive). For the compound `Cc1cc(C(=O)NNC(=S)NC(C)c2ccccc2)cs1` (centres undefined), the activity change is -0.958% (inactive).

Turning to `O=S1(=O)CC(N2CCN(c3ccccn3)CC2)CN1Cc1ccc(F)cc1` (centres undefined), the activity change is -0.743% (inactive). Take `CCc1c(C)nc(SCC(=O)NC2CCCC2)[nH]c1=O`: the activity change is -41.7% (active). In the case of `COc1ccc(-c2csc(NC(=O)c3ccc(N4C(=O)CCC4=O)cc3)n2)cc1OC`, the activity change was -39.6% (active).

Consider `COc1ccc(N)c(C)c1`, for which the activity change is -0.166% (inactive). For the compound `COc1ccc(CCNS(=O)(=O)c2ccc(C(=O)NCc3ccco3)cc2)cc1OC`, the activity change is -2.3% (inactive). Then `CCN1CCN(C(C(=O)NC2CCCC2)c2cc3c(cc2[N+](=O)[O-])OCO3)CC1` (centres undefined), with -0.623% (inactive); and `COC(=O)c1ccc(-n2cnc3ccccc32)nc1`, with -67.7% (active). Then `C=CCOc1ccc(/C=N/NC(=O)C(C)Sc2ccccn2)cc1OCC` (centres undefined), with -2.2% (inactive). Then `COc1ccc(CN2CCCC(CNC(=O)c3ccc(F)cc3)C2)cc1OC` (centres undefined), with -2.54% (inactive); and `CC(O)(c1cccc(F)c1)c1nc(-c2ccc3c(c2)OCO3)cs1` (centres undefined), with -0.833% (inactive). Turning to `C=CCN(N=Nc1cccc([N+](=O)[O-])c1)c1cccc([N+](=O)[O-])c1`, the activity change was -0.537% (inactive).

As to `O=C(CCN1C(=O)[C@@H]2Cc3ccccc3CN2C1=O)NCc1ccccc1`, the activity change was -37.1% (active).

On to `Cc1ccc(CN2CC(C(=O)NNC(=O)Cn3ccc(C(F)(F)F)n3)CC2=O)cc1` (centres undefined), for which the activity change was -2.29% (inactive). Then `O=C(NCc1ccccc1)C(=O)NCC1OCCN1S(=O)(=O)c1ccc(Br)cc1` (centres undefined), with -1.3% (inactive); and `Cc1ccc(C)c(OCCC(=O)OCC(=O)c2ccc3c(c2)NC(=O)CO3)c1`, with -8.24% (inactive); and `O=C1C2C3C=CC(C3)C2C(=O)N1c1ncc([N+](=O)[O-])s1` (centres undefined), with -1.62% (inactive). The value for `CC1=C(C(=O)NC2CC(C)(C)Cc3c2cnn3-c2ccc(C)cc2)OCCO1` (centres undefined) was -89.1% (active).

For the compound `COc1cccc(NC(=O)CSc2nnc(C3CCCCC3)n2N)c1`, the activity change was -45.1% (active). Then `Nc1nc(Nc2ccccc2F)nc(NC2CCCCC2)c1[N+](=O)[O-]`, with -0.808% (inactive); and `CC1(C)CC[C@]2(C(=O)O)CC[C@]3(C)C(=CCC4[C@@]5(C)CC[C@H](O)C(C)(C)C5[C@H](O)C[C@]43C)[C@@H]2C1` (some centres undefined), with 0.294% (inactive). The value for `CCOC(=O)N/N=C1\CC(C)S(=O)(=O)c2ccc(Cl)cc21` (centres undefined) was -3.43% (inactive); that for `O=C(NCCCN1CCCCC1)c1ccc2c(c1)NC(=O)C(N1CCOCC1)S2` (centres undefined) was -0.706% (inactive); that for `COc1ccc(Nc2ncnc3sc(C)cc23)cc1` was -82.2% (active). The value for `CC1CCN(c2ccc(S(=O)(=O)Nc3cc(C(=O)O)cc(C(=O)O)c3)cc2[N+](=O)[O-])CC1` was -0.243% (inactive); that for `Cc1ccc(CN2C(=O)CCC2C(=O)NCCCN2CCCCC2C)cc1` (centres undefined) was 0.0456% (inactive). For `CCOC(=O)c1ccccc1NC(=O)c1c(N)n(C)c(=O)[nH]c1=O`, the activity change was 2.1% (inactive). The value for `CC(=O)c1cc2c(cc1NC(=O)CN1CCCCCC1)OCO2` was -1.13% (inactive); that for `O=C1N[C@H](Cc2ccccc2)C(=O)N[C@H]1Cc1cn(S(=O)(=O)c2ccccc2)c2ccccc12` was -2.61% (inactive). For `COc1cccc(CC2(CO)CCN(Cc3cnc(-c4cccc(C)c4)nc3)CC2)c1`, the activity change is -1.28% (inactive). `CCc1ccc(CN(C)C(C)C(=O)Nc2ccc(S(=O)(=O)N3CCCC3)cc2)cc1` (centres undefined): the activity change was -0.65% (inactive). Then `Cc1cccc(N)c1SC1CCCCC1O` (centres undefined), with -39.7% (active).

As for `COC(=O)Nc1ncc(CN2C(=O)c3ccccc3C2=O)s1`, the activity change was -0.4% (inactive).

Regarding `O=C(NNC(=O)c1cccc(S(=O)(=O)Nc2ccc(Cl)cc2)c1)c1ccc(=O)[nH]c1`, the activity change is -0.309% (inactive). In the case of `CC(=O)c1c(C)n(-c2ccc(C)cc2)c2ccc(O)cc12`, the activity change was -47.3% (active). As for `CN1CCN(c2ccncc2S(=O)(=O)N2CCCC2)CC1`, the activity change is -0.238% (inactive). Then `COc1ccc(CCNC(=O)CS(=O)(=O)Cc2nc(-c3ccc(C)cc3)oc2C)cc1OC`, with -1.25% (inactive).

Regarding `CSCCC(NC(=O)C1CCC(C)CC1)C(=O)NCc1ccco1` (centres undefined), the activity change is -5.62% (inactive). Then `COC(=O)[C@@H](NC(=O)NCc1cccc(OC)c1)C(C)C`, with -2.29% (inactive).

With `CC(C)C(NC(=O)C1CCC(C(C)(C)C)CC1)C(=O)NCCCN1CCCCC1` (centres undefined), the activity change was 0.128% (inactive). Then `Cc1ccc2c(c1)N(C(=O)CCC(=O)NCc1cccnc1)CCO2`, with -3.52% (inactive); and `COC(=O)c1ccccc1NC(=O)CSc1ccccn1`, with -2.39% (inactive). Regarding `CN(C(=O)CC(NC(=O)c1ccccc1)(c1ccccc1)c1ccccc1)c1ccccc1`, the activity change was -1.61% (inactive).

Regarding `Cc1ccccc1NC(=O)C(C)c1ccc(-c2ccccc2)c(F)c1` (centres undefined), the activity change is -2.15% (inactive). Regarding `CC(C)(C)CN1C(=O)C(=O)NC[C@H]1Cc1cccc2ccccc12`, the activity change is -2.37% (inactive). With `C/C(CC(=O)Nc1cccc(C(F)(F)F)c1)=N\NC(=O)C(=O)NCC(C)C`, the activity change is -0.0398% (inactive). Then `O=C(NCCCN1CCOCC1)c1ccc2c(c1)N(Cc1cccc(F)c1)C(=O)c1ccccc1S2`, with -77.1% (active); and `COC(=O)[C@@]1(Cc2ccc(F)cc2)[C@H]2c3cc(C(=O)N(C)C)n(CCc4c[nH]c5ccc(OC)cc45)c3C[C@H]2CN1C(=O)c1ccccc1`, with -0.685% (inactive). On to `Cc1cc(C(F)F)nn1CC(=O)NC1CCCCCC1`, for which the activity change was -0.636% (inactive). Consider `O=C(NC(=O)c1cc(OCC(F)(F)F)ccc1OCC(F)(F)F)Nc1ccccc1`, for which the activity change is -0.0973% (inactive).

`Cc1ccc2[nH]c(=O)c(CN(C)S(=O)(=O)c3cccc4nonc34)cc2c1`: the activity change was -2.6% (inactive). `O=C(NCc1ccncc1)C(=O)NCC1OCCN1S(=O)(=O)c1ccc(Br)cc1` (centres undefined): the activity change is -45.4% (active). The value for `O=C(Cn1c[n+](CC(=O)c2ccc([N+](=O)[O-])cc2)cn1)c1ccc([N+](=O)[O-])cc1` was 1.85% (inactive) and -0.852% (inactive). The value for `COc1ccc(NC(=O)CSc2nnnn2-c2cccc(OC)c2)cc1` was 1.8% (inactive); that for `CC(=O)Nc1ccc(S(=O)(=O)NCC2CCC(C(=O)NCCc3ccccc3)CC2)cc1` (centres undefined) was -1.57% (inactive); that for `O=C(CCC(=O)c1cccs1)NC1CCCCCC1` was 0.811% (inactive). Then `CCOC(=O)CSc1ncc(-c2cccc(Cl)c2)cn1`, with -0.564% (inactive); and `CC(NS(=O)(=O)c1ccc(Cl)cc1)C(=O)Nc1ccc2c(c1)OCCO2` (centres undefined), with -38.5% (active). As to `Cc1onc(-c2c(Cl)cccc2Cl)c1C(=O)c1c[nH]c(C(=O)NC2CC2)c1`, the activity change is 0.407% (inactive). The value for `C[C@H]1Cn2cnc(C(=O)N[C@H](C)c3ccccc3)c2C(=O)N1` was -0.974% (inactive). The value for `COc1c(Br)cc2c(C)c(C(=O)N3CCOCC3)oc2c1Br` was -0.84% (inactive); that for `CC(C)N1C(=O)C2C(C(=O)NC3CCCCC3)C3C=CC2(O3)C1C(=O)NC1CCCC1` (centres undefined) was -2.56% (inactive); that for `Cc1n[nH]c(=O)n1-c1ccc(Oc2ccccc2)cc1` was -105% (active).

For the compound `CCCc1nc2c(C)cc(-c3nc4ccccc4n3C)cc2n1Cc1ccc(-c2ccccc2C(=O)O)cc1`, the activity change is -0.702% (inactive). Turning to `Cc1ccc2nc(SCC(=O)NC3CCCC3)[nH]c2c1`, the activity change was -1.34% (inactive). Turning to `CN(C)C(=O)CCc1ccc2c3c([nH]c2c1)[C@]1(CCC2CCCC2)[C@@H](C(=O)N2CCOCC2)C[C@H](CC(=O)NCc2ccco2)C(=O)N1CC3`, the activity change is 0.536% (inactive). The value for `O=C1/C(=C\c2cccnc2)CN(Cc2ccccc2)C/C1=C\c1cccnc1` was -1.65% (inactive); that for `COc1ccc(-c2nc(CS(=O)(=O)CC(=O)NCc3cccc(Br)c3)c(C)o2)cc1` was -0.857% (inactive); that for `CCOc1c2ccc(C(=O)NC3CCCc4ccccc43)cc2nn1CC` (centres undefined) was -6.07% (inactive).

Take `Cc1cc(C)n2nc(C(=O)Nc3cccc(S(=O)(=O)N4CCOCC4)c3)nc2n1`: the activity change is -34.4% (active). Then `O=C(CCn1nnc2ccccc21)OCC(=O)c1ccc([N+](=O)[O-])cc1`, with 1.01% (inactive). The value for `CC1CCC2(CC1)NC(=O)N(CC(=O)c1cccn1C)C2=O` (centres undefined) was 0.876% (inactive); that for `C/C(Cc1ccccc1)=N\NC(=O)CNC(=O)c1ccccc1Cl` was 0.921% (inactive); that for `Cc1ccc(S(=O)(=O)/N=C(/NC(=S)Nc2c(C)n(C)n(-c3ccccc3)c2=O)c2ccccc2)cc1` was -1.68% (inactive).

As to `CCc1cc(CNC(=O)CC2C(=O)NCCN2CC2CCCCC2)on1` (centres undefined), the activity change is -0.174% (inactive).

For the compound `CCCCCCn1cc(C(=O)O)c(=O)c2cc(F)c(N3CCCCC3)cc21`, the activity change is -2.93% (inactive).

The values are drawn from PubChem BioAssay AID651819 (National Center for Advancing Translational Sciences (NCATS), 2012).
